PubChem BioAssay AID588692 (Broad Institute, 2011)
Among all 360,000 compounds or so, about 830 (0.23%) were called active. This excerpt belongs to a sample that is enriched for actives. A number with no mark means an inactive call.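 Rule for the calls: active = mean luciferase reporter signal, scaled so untreated is 0 and the glycosylation-blocking control 100, at or above a set limit in every replicate; inconclusive = mean reaches the limit but not every replicate does; inactive = mean below the limit.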

Assay: increase of ERlucT glycosylation luciferase signal, primary screen, N-linked glycosylation inhibitor project, D54 ERlucT cells, luminescence, set 2 (AID 588692);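 note: luciferase carries N-glycosylation sites so blocking glycosylation raises the light; 0% = median of neutral control wells and 100% = median of 100 nM tunicamycin wells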
Settings: 24 h, at 12.5 µM, active compounds read high, percent of 100 nM tunicamycin response

Row | SMILES | reporter increase
1 | CC(=O)c1ccc(S(=O)(=O)NCCC(=O)N2CCN(c3ccccn3)CC2)cc1 | -0.855%
2 | Cc1cc(C)c2nc(SCC(=O)N(C)C3CCS(=O)(=O)C3)cc(C)c2c1 (stereo not drawn) | -2.35%
3 | CCN(CC)CCOc1ccc2c(c1)C(=NNC(=O)c1ccccn1)c1cc(OCCN(CC)CC)ccc1-2 | 68.7% (active)
4 | O=C(c1ccc(N2CCCC2=O)cc1)N1CCN(c2ccc(C(F)(F)F)cc2[N+](=O)[O-])CC1 | -1.99%
5 | OC[C@@H]1CN(Cc2ccc3c(c2)OCO3)C[C@H](n2cnc3c(NCc4ccco4)ncnc32)O1 | -0.219%
6 | O=C1c2cccc3c([N+](=O)[O-])ccc(c23)C(=O)N1CC1CCCO1 (stereo not drawn) | 29.4% (active)
7 | COCCCn1c(SCC(=O)Nc2oc(C)c3c(C)n[nH]c(=O)c23)nc2sc3c(c2c1=O)CCC3 | 4.94%
8 | CN(C)C(=O)c1coc2nc3ccccc3nc12 | 0.129%
9 | Cc1cccc(C)c1NC(=O)Nc1ccccc1-n1ccnc1 | 0.968%
10 | CC[C@@]12C(=O)N(c3ccccc3)C(=O)N1[C@H](c1ccc(Br)cc1)[C@@H]1C(=O)N(C(C)(C)C)C(=O)[C@@H]12 | -1.3%
11 | Cc1cccn2cc(-c3cccc(S(=O)(=O)N4CCCCC4)c3)nc12 | -0.565%
12 | c1ccc2cc3c(NCCN4CCOCC4)ccnc3cc2c1 | 102% (active)
13 | O=C(OC(C(=O)NC1CCCC1)c1ccc(F)cc1)c1ccno1 (stereo not drawn) | 3.11%
14 | COc1ccc2c(c1)[C@H]1[C@H](CO2)[C@H](c2ccccc2)[C@]2(C)C(=O)Nc3cc(F)c(F)cc3C(=O)N12 | 42% (active)
15 | CC/C(=N/Nc1ccccc1)c1cnnc(SC)n1 | 0.994%
16 | CC(C)C[C@H](NC(=O)NCCc1ccc(Cl)cc1)C(=O)O | 0.0345%
17 | CCN1C(=O)CS/C1=N\c1nccs1 | 0.352%
18 | CC1CCCC(NC(=O)c2cc(-c3ccncc3)nc3ccccc23)C1C (stereo not drawn) | 0.382%
19 | COc1ccc(C(C)C)cc1-c1ccc2nncn2c1 | -0.123%
20 | Cn1c(=O)n(C)c2cc(NS(=O)(=O)c3ccc(F)cc3)ccc21 | 27.7% (active)
21 | CC(C)NC(=O)Nc1cccc2c1O[C@H](CN(C)S(=O)(=O)c1cccs1)[C@@H](C)CN([C@H](C)CO)C2=O | 0.641%
22 | CC12CN(Cc3ccccc3)CC(C)(CN(Cc3ccccc3)C1)C2=NO | -0.263%
23 | CCOC(=O)c1cc2cc(-c3c(C(=O)OCC)oc4cc(O)cc(O)c4c3=O)ccc2o1 | -0.142%
24 | Cn1c(=O)n(C)c2cc(C(=O)Nc3ccc4c(c3)OCO4)ccc21 | 70.1% (active)
25 | Cc1cc(O)ccc1-c1cc(C(=O)NCc2cc(C(F)(F)F)cc(C(F)(F)F)c2)[nH]n1 | 1.18%
26 | Cc1ccc2c(c1)NC(=O)[C@@]1(C)[C@@H](c3ccccc3)[C@H]3COc4ccc(Cl)cc4[C@@H]3N1C2=O | 19.6%

Row | SMILES | reporter increase
27 | CCN(CC)CCNCC(=O)Nc1ccc(Oc2ccccc2)cc1 | 0.423%
28 | O=C1CN(C(=O)COC(=O)C2CC(=O)N(Cc3ccco3)C2)c2ccccc2N1 (stereo not drawn) | 1.95%
29 | CC[C@H]1OC(=O)[C@H](C)[C@@H](O[C@H]2C[C@@](C)(OC)[C@@H](O)[C@H](C)O2)[C@H](C)[C@@H](O[C@@H]2O[C@H](C)C[C@H](N(C)C)[C@H]2O)[C@](C)(O)C[C@@H](C)[C@@H]2N[C@@H](COCCOC)O[C@H]([C@H]2C)[C@]1(C)O | 0.0685%
30 | COc1ccc(OC)c2[nH]c(=O)c(CCNC(=O)C(=O)c3c[nH]c4ccccc34)cc12 | -0.931%
31 | Cc1ccc(S(=O)(=O)NC(=O)N2CCCN(Cc3ccc(F)cc3)CC2)cc1 | -2.48%
32 | CN(C)S(=O)(=O)c1ccc(N2CCCC2)c(C(=O)Nc2cccc(F)c2)c1 | 48.8% (active)
33 | Cc1cccc(C(=O)NCc2nnc(SC(C)C(=O)Nc3nnc(C)s3)n2C)c1 (stereo not drawn) | -0.286%
34 | Cc1cc(F)ccc1N1CCC(N2CCN(C)C(CCO)C2)CC1 (stereo not drawn) | -1.14%
35 | N#Cc1cc([N+](=O)[O-])ccc1NCC1CCCO1 (stereo not drawn) | -0.076%
36 | COc1cccc(OC)c1C(=O)Nc1ccc2c(c1)n(C)c(=O)n2C | 9.32%
37 | CCCNC(=O)C1(C)CCN(C(=O)c2cc(F)ccc2C)C1 (stereo not drawn) | -0.06%
38 | Cc1ccccc1Nc1nc(N)nc(CN2CCN(c3ccccn3)CC2)n1 | 1.95%
39 | CCOc1ccc2c(=O)c(-c3ccc4c(c3)OCCCO4)c(C)oc2c1 | -1.81%
40 | COC(=O)c1ccc(COC(=O)C2CCN(S(=O)(=O)c3c(Cl)cccc3Cl)CC2)o1 | 0.74%
41 | CCCCN(C)C(=O)c1ccc2c(c1)N(CC)C(=O)c1ccccc1S2(=O)=O | 2.3%
42 | O=C(N/N=C\c1cccc(Br)c1)c1ccccc1-n1cccc1 | 0.034%
43 | O=C(Nc1ccc(N2CCCC2=O)cc1)c1cncc(Br)c1 | -9.16%
44 | C1CC1Cc1noc(CN2CCN(CC3CC3)CC2)n1 | -0.901%
45 | COC(=O)c1cccc(N(C(=O)c2ccco2)C(C(=O)NC2CCCC2)c2ccco2)c1 (stereo not drawn) | 1.26%
46 | CC1CCCCN1CCCNc1ccc(C(CC(N)=O)NC(=O)c2ccccc2)cc1[N+](=O)[O-] (stereo not drawn) | 2.79%
47 | Cc1cc2oc(=O)cc(CN(C)Cc3ccccc3)c2cc1Cl | 0.116%
48 | O=C(Nc1ccccc1F)c1ccc(S(=O)(=O)N2CCCCCC2)cc1 | -0.684%
49 | Cc1sc2ncnc(SCC(=O)Nc3ccc(CN4CCCC4)cc3)c2c1C | -0.51%
50 | Cc1cccc(N2C(=O)N3[C@H](c4ccc(F)cc4)[C@@H]4C(=O)N(C5CCCCC5)C(=O)[C@@H]4[C@]3(Cc3ccccc3)C2=O)c1 | 78.2% (active)
51 | O=C(Cc1ccccc1)Nc1ccc(C(=O)Nc2ccccc2C(=O)O)cc1 | 1.55%
52 | Cc1cccc(C)c1OCCN1CCOCC1 | -0.152%

Row | SMILES | reporter increase
53 | O=C(N/N=C/C=C/c1ccccc1)C1CC1(c1ccccc1)c1ccccc1 (stereo not drawn) | -0.496%
54 | C[C@@H]1CN([C@@H](C)CO)C(=O)c2cc(Br)cnc2O[C@@H]1CN(C)C(=O)C1CCCCC1 | -0.264%
55 | C=CCn1c(SCC(=O)NCC2CCCO2)nc2sc(C)c(C)c2c1=O (stereo not drawn) | -1.1%
56 | CC1CCN(c2ccc(-c3ccc(NC(=O)c4ccco4)cc3)nn2)CC1 | -3.17%
57 | CC1CCCCN1C(=O)Cn1c(=O)oc2cc(S(=O)(=O)N3CCCCC3)ccc21 (stereo not drawn) | -0.145%
58 | O=[N+]([O-])c1ccc(C=Nc2ccc(Cl)cc2Cl)s1 | 36.7% (active)
59 | CCN(C(=O)COC(=O)c1cc(S(=O)(=O)N2CCc3ccccc32)ccc1OC)C1CCS(=O)(=O)C1 (stereo not drawn) | -1.41%
60 | CCCn1nc(C(=O)Nc2ccc3nc(C)sc3c2)c2ccccc2c1=O | -5.69%
61 | CN(C)S(=O)(=O)c1ccc(N2CCCC2)c(C(=O)NCc2ccccc2)c1 | -1.02%
62 | CCc1nnc(NC(=O)C2CC(=O)N(c3ccc4c(c3)OCCO4)C2)s1 (stereo not drawn) | 1.58%
63 | O=C(N/N=C/c1cccc(Br)c1)c1ccc(N2CCCC2=O)cc1 | 29.6% (active)
64 | CN(C)S(=O)(=O)c1ccc(N2CCCC2)c(C(=O)Nc2ccc(Br)cc2F)c1 | -1.25%
65 | CC(=O)Nc1ccc(SCC(=O)NC(=O)c2ccc(Cl)cc2)cc1 | -6.32%
66 | Cn1c(=O)n(C)c2cc(S(=O)(=O)Nc3ccc(F)cc3)ccc21 | 2.56%
67 | CC1(C)CC(=O)C=C(NCc2ccncc2)C1 | 1.27%
68 | Cc1cccc(NC(=O)C(C)N2C(=O)C3C4CC(C(Br)C4Br)C3C2=O)c1 (stereo not drawn) | 2.15%
69 | CCOCCCNC(=S)N1CCC(NC(=O)C2CCCCC2)CC1 | -1.17%
70 | COc1ccc(C)cc1NC(=O)CSc1cccc[n+]1[O-] | 1.45%
71 | O=C(NCCN1CCOCC1)c1cc(Sc2cccc(Cl)c2)nc2ccccc12 | -2.52%
72 | CC(=O)NC(c1ccccc1)c1nc(-c2ccccc2C)cs1 (stereo not drawn) | 11.9%
73 | CC(C)c1ccc(NC(=O)CCN2C(=O)c3ccc([N+](=O)[O-])cc3C2=O)cc1 | 1.26%
74 | COc1cc(CCN=Cc2ccccc2O)c([N+](=O)[O-])cc1OC | 2.9%
75 | Cc1cc(S(=O)(=O)c2cc3ccc(O)c(C)c3oc2=O)ccc1F | 1.14%
76 | O=C(O)CC(Cc1ccccc1)C(=O)Nc1ccc([N+](=O)[O-])cc1 (stereo not drawn) | -1.27%
77 | Cc1nc(-c2ccccc2)sc1-c1nnc(C2CC2)o1 | 0.986%
78 | O=C(Nc1ccc(S(=O)(=O)N2CCc3ccccc3C2)cc1)c1ccccc1 | -1.85%
